Sampled rows, rich in hits. Any-hit rate of the full collection: about 2.9%.
RAM inhibit: inhibitors of the yeast RAM network, primary screen, dse1pr::URA3 reporter, 5-FOA selection | hit rate 1.8% among 190,000 | S. cerevisiae dse1pr::URA3 reporter, 5-FOA growth OD615, 2 d; analog-sensitive cbk1-as2 kinase mutant strain | inhibition, % at 50 µM;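 active = inhibition above a set limit, 3 SD over mean compound inhibition, cut at about 8.4% in these data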;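 also: 0% = DMSO-only wells with no growth and 100% = 10 µM 1-NA-PP1 full growth; inhibition rescues growth on 5-FOA so higher OD means more RAM inhibition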
PGE2 EP2 inh: human EP2 receptor antagonists, primary screen, TR-FRET cAMP, C6 glioma cells. inhibition, % at 25 µM. C6 glioma cells expressing human EP2; cells stimulated with saturating PGE2. hit rate 0.52% among 260,000;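 active = percent inhibition above 40 after rounding to a whole number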;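 also: rat C6 glioma host cells with rolipram phosphodiesterase inhibitor present; the protocol text gives 20 µM as final concentration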
Rev-erbA mod: modulators of Rev-erb alpha DNA binding, primary screen, biochemical, FITC-DNA, fluorescence polarization, uHTS | Nuclear receptor subfamily 1 group D member 1 (Homo sapiens), P20393 | Rev-erbα–FITC-DNA binding, 90 min | activity, % at 10 µM | hit rate 0.79% among 370,000;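 active = activity above about 14%, limit read from the data; passing the limit was not always enough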;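 also: 0% = DMSO wells with 35 nM protein and 100% = DMSO wells with 750 nM protein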
Target sequence (P20393 whole entry, looked up): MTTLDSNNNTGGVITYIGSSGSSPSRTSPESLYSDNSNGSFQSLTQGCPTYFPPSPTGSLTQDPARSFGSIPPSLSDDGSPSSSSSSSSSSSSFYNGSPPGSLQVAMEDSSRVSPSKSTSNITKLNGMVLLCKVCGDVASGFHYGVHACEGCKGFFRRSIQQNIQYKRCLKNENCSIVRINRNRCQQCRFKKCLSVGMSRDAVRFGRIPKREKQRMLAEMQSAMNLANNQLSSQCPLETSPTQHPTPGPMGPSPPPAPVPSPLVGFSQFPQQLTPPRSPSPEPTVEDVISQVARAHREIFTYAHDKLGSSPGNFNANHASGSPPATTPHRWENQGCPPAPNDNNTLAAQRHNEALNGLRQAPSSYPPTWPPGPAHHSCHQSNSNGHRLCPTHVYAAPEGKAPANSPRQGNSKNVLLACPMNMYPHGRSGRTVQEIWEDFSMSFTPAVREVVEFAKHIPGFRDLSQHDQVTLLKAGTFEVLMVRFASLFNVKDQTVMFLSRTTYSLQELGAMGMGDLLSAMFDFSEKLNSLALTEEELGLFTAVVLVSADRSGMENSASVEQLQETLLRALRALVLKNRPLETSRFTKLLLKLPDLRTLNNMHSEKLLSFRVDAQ
SKN-1 inh: suppressors of acrylamide-induced Pgst-4::GFP reporter in worms, primary screen, SKN-1 inhibitor project, whole organism, uHTS, GFP/RFP fluorescence ratio, strain VP596. AID 624304, 2012. hit rate 0.49% among 360,000. C. elegans VP596 Pgst-4::GFP/RFP ratio, 24 h. inhibition, % at 21.8 µM;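 active = interference check ratio from 0.5 to 1.5 plus GFP to RFP signal ratio inhibition reaching or exceeding a fixed threshold, cut at about 30% in these data, passing the limit was not always enough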
EP2 modulator: EP2 receptor modulators, cAMP readout, primary screen, cell-based, HTRF cAMP, PGE2 stimulation. hit rate 0.83% among 260,000. Prostaglandin E2 receptor EP2 subtype (Homo sapiens), P43116. induction, % at 25 µM. EP2-expressing cells, cAMP HTRF FRET, PGE2 co-stimulation;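 active = compounds whose cAMP rise, as percent of the full-agonist control response, exceeds 60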;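 also: rat C6 glioma line stably carrying human EP2 under a CMV promoter; the protocol text gives 20 µM as final concentration; 100% = response of wells given 1 µM PGE2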
PG9 Ab binder: binders of HIV-1 gp120 antibody PG9, primary screen, biochemical, TR-FRET; TR-FRET gp120-PG9 antibody binding; inhibition, % at 6.7 µM; hit rate 0.43% among 360,000; in the data active = inhibition above about 8.5%
PG9 bind confirm: binders of anti-gp120 antibody PG9, confirmation, biochemical, TR-FRET; shares compounds with PG9 Ab binder; TR-FRET PG9 antibody binding; inhibition, % at 6.7 µM; hit rate 90% among 1,500; AID 651571, 2012; in the data active = inhibition above about 9%
PGV04 Ab binding: binders of control antibody PGV04, counter-screen for PG9 antibody binder project, biochemical, TR-FRET, distinct HIV envelope site; AID 651604, 2012; hit rate 95% among 1,500; TR-FRET PGV04 antibody-gp120 binding; inhibition, % at 6.7 µM; shares compounds with PG9 Ab binder; in the data active = inhibition above about 9.5%
PG9 bind DR: small-molecule binders of antibody PG9, dose response, biochemical, TR-FRET, HIV-1 gp120 antibody; 95 tested, under 10 active; TR-FRET PG9 antibody-gp120 binding inhibition; shares compounds with PG9 Ab binder; IC50, µM; in the data active = IC50 below about 10 µM
PGV04 binding DR: binders of control antibody PGV04, dose response, counter-screen for PG9 antibody binder project, biochemical, TR-FRET, distinct HIV envelope site; IC50, µM; shares compounds with PG9 Ab binder; hit rate 20% among 95; TR-FRET binding to control antibody PGV04
PG126 DR counter: binders of control antibody PG126, dose response, counter-screen for PG9 antibody binder project, biochemical, TR-FRET, distinct HIV envelope site | shares compounds with PG9 Ab binder | TR-FRET binding to antibody PG126, counterscreen | IC50, µM | hit rate 20% among 95
Rev-erbA confirm: modulators of Rev-erb alpha DNA binding, confirmation, biochemical, FITC-DNA, fluorescence polarization, single point; shares compounds with Rev-erbA mod; activation, % at 25 µM; hit rate 61% among 3,000; 90 min;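 active = activation at or above a set limit, or at least 3 SD above the negative control mean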;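 also: 0% = 35 nM protein with DMSO and 100% = 750 nM protein high control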
RORg DNA counter: modulation of RORgamma DNA binding, dose response, counter-screen for Rev-erb alpha modulator project, biochemical, fluorescence polarization, FITC-DNA; purified RORgamma protein-FITC-DNA binding; shares compounds with Rev-erbA mod; IC50, µM; hit rate 8% among 910;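 active = Compounds whose fitted half-maximal concentration for disrupting protein-DNA binding is below 10 micromolar; the record names Rev-erb in its text, so the target is in doubt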
* marks the source's active call; other numbers are inactive results; i = inactive; / = no result shown. Rule as the data show it, unless noted: active = IC50 below about 9 µM; inactive = the rest.

SMILES | RAM inhibit | PGE2 EP2 inh | Rev-erbA mod | SKN-1 inh | EP2 modulator | PG9 Ab binder | PG9 bind confirm | PGV04 Ab binding | Rev-erbA confirm | others
CCOc1ccccc1NC(=O)C1CCN(C(=O)c2ccc(Cl)cc2)CC1 | / | 10 | / | / | -18 | / | / | / | /
CCC(C)n1c(=O)c(C(=O)Nc2ccccc2S(N)(=O)=O)c(O)c2ccccc21 (stereo not drawn) | 1 | 18 | 54* | 12 | 3 | 14* | 14* | 23* | 31*
COc1ccccc1C1(O)CCN(CC(O)c2ccccc2)CC1 (stereo not drawn) | / | 7 | / | / | -54 | / | / | / | /
CCN(CC)CCN1C(=O)C(O)=C(C(=O)c2sc(C)nc2C)C1c1cccnc1 (stereo not drawn) | 1 | 12 | -2 | -2 | 35 | 0 | / | / | /
COC1C(CO)OC(n2c3c(Cl)cccc3c3c4c(c5c6cccc(Cl)c6[nH]c5c32)C(=O)NC4=O)C(O)C1O (stereo not drawn) | / | / | 111* | 2 | / | 72* | 56* | 68* | 173* | RORg DNA counter=>40
CCCc1nnc(NC(=O)C(C)Oc2ccc(Cl)cc2Cl)s1 (stereo not drawn) | / | 11 | / | / | -26 | / | / | / | /
COc1ccc(C)cc1Nc1nc(-c2ccccc2O)nc2ccccc12 | / | / | 83* | -12 | / | 11* | 3 | 5 | 59* | RORg DNA counter=i
CCOC(=O)c1cc(C(=O)OCC)c2cc(Br)ccc2n1 | 7 | 13 | 40* | 2 | 45 | 11* | 12* | 17* | 38* | RORg DNA counter=>40
O=C(O)CCc1ccc(-c2cccs2)n1NC(=O)c1ccco1 | 0 | 11 | -3 | -5 | 21 | -3 | / | / | /
Cc1cccc(NC(=O)CSc2nc(C)c(CC(=O)c3ccc(Br)cc3)c(C)c2C#N)c1C | 1 | 24 | 82* | 13 | 18 | 9.2* | 21* | 30* | 31*
COc1ccc(/C=C/C(=O)NC(=S)N2CCOCC2)cc1 | / | / | -1 | 3 | / | 0 | / | / | /
COC(=O)COc1ccc(S(=O)(=O)N2CCC(C(N)=O)CC2)cc1Cl | / | 9 | / | / | 1 | / | / | / | /
CCOc1ccc(NC(=O)CNC(=O)c2nn(-c3ccc(OC)c(OC)c3)c(=O)c3ccccc23)cc1 | / | / | 111* | 9 | / | 40* | 23* | 61* | 91* | RORg DNA counter=>40
CC(C)C(=O)N1CCN(c2ccccc2NC(=S)NC(=O)/C=C/c2ccco2)CC1 | / | / | 0 | 3 | / | -2 | / | / | /
Cc1cc(-n2c(SCC(=O)NCc3cccs3)nc3n[nH]c(C)c3c2=N)ccc1Cl | 8 | 10 | 43* | 8 | -21 | 38* | 33* | 44* | 28*
COC(=O)c1c(-c2ccc(F)cc2)csc1NC(=O)c1ccco1 | 3 | 12 | 27* | 12 | 44 | 12* | 18* | 25* | 16
Cc1ccc(NC(=O)C(C)Sc2nnnn2C)cc1 (stereo not drawn) | / | 10 | / | / | -8 | / | / | / | /
CCOC(=O)N1CCC(NC(=O)c2ccc3c(c2)N(Cc2ccc(C)cc2)CCS3)CC1 | 1 | 6 | 30* | 8 | 23 | 22* | 31* | 44* | 7
CC(=O)c1cc(C(=O)N2CCN(CCOc3ccc(F)cc3)CC2)cs1 | / | 5 | / | / | 1 | / | / | / | /
N#Cc1ccc(-c2ccc3c(c2)OCO3)nc1SCC(=O)OCc1ccccc1 | 8 | 9 | 24* | -18 | 1 | 13* | 14* | 29* | 19*
O=C(Cn1cnc2sc(-c3ccccc3)cc2c1=O)NCCc1ccccc1 | 4 | / | 65* | -19 | -3 | 9.1* | 40* | 60* | 28*
O=C(c1ccco1)[C@@H]1[C@@H]2C(=O)N(c3ccccc3)C(=O)[C@@H]2C2c3ccccc3C=CN21 (stereo partly drawn) | / | 5 | -3 | 14 | / | -1 | / | / | /
CC(C)c1nc2ccc(S(=O)(=O)c3ccc4nc(C(C)C)[nH]c4c3)cc2[nH]1 | / | 23 | / | / | -47 | / | / | / | /
CC1(C)CC(N(Cc2cccnc2)Cc2ccc3ncccc3c2)CC(C)(C)N1 | / | 5 | / | / | -13 | / | / | / | /
COc1ccc(Cc2cnc(NC(=O)COc3ccc(OC)cc3)s2)cc1 | / | 14 | / | / | 2 | / | / | / | /
CSc1ccccc1C(=O)OCC(=O)N1CCCCCC1 | / | / | -8 | 6 | / | 1 | / | / | /
CC(=O)c1cccc(NC(=O)CCc2nc3sc4c(c3c(=O)[nH]2)CCCC4)c1 | / | / | 23* | -3 | / | 13* | 11* | 24* | 18*
Cc1cc(-n2c(SCC(=O)Nc3ccc(F)c(F)c3)nc3n[nH]c(C)c3c2=N)ccc1Cl | / | / | 51* | 3 | / | 21* | 6 | 8 | 27*
Cc1cc2cc(CN(Cc3ccco3)C(=O)C3CCC3)c3nnnn3c2cc1C | / | 4 | / | / | 37 | / | / | / | /
COc1ccc(-n2ncc3c(NCc4ccc5c(c4)OCO5)ncnc32)cc1 | 2 | 11 | 25* | -7 | 11 | 16* | 6 | 9 | -3
